Assay outcomes as filed in PubChem.
An excerpt weighted towards active compounds, which were near 19% of everything screened.
KB-3-1 cytotox: qHTS assay for MDR1-selective chemotherapeutics: Primary screen using the parental adenocarcinoma cell KB-3-1; Potency, µM (top dose mostly 46.1 µM), actives largely listed as cytotoxic; KB-3-1 viability, CellTiter-Glo ATP luminescence, 72 h; AID 1347075, 2019; actives 1.4% (n = 400,000); also: nearly all actives have a fitted effect of over 60% in size
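Cytotoxicity in the drug-sensitive parental line KB-3-1 was scored as loss of CellTiter-Glo luminescence following 72 h incubation with compound. Values come from curve fitting of normalized concentration-response data.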
HT1080 IDH1KD tx: qHTS for induction of synthetic lethality in tumor cells producing 2HG: qHTS for the HT-1080-IDH1KD cell line; HT-1080 IDH1 knockdown viability, ATP luminescence, 48 h; actives 2% (n = 360,000); Potency, µM (top dose mostly 46.1 µM), hits mostly cytotoxic
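Knockdown cells (IDH1KD HT-1080) received compounds 2 h after plating at 750 cells/well and were kept 48 h at 37 °C in 5% FBS RPMI. A CellTiter-Glo luminescence read gave % activity for curve fitting.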
KB-V1 cytotox: qHTS assay for MDR1-selective chemotherapeutics: Primary screen using the drug-selected MDR subline cells KB-V1; KB-V1 MDR cells viability, CellTiter-Glo, 72 h; Potency, µM (top dose mostly 46.1 µM), actives largely listed as cytotoxic; actives 3.4% (n = 400,000); AID 1347076, 2019; also: nearly all actives have a fitted effect of over 60% in size
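Readout: CellTiter-Glo luminescence, 10 min after addition. Cells: KB-V1 MDR subline, 72 h at 37 degrees C with compound. Analysis: corrected, normalized data fitted to concentration-effect curves.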
TDP1 cell noCPT: qHTS for Inhibitors of human tyrosyl-DNA phosphodiesterase 1 (TDP1): qHTS in cells in absence of CPT | DT40 Tdp1-/- hTDP1 cells, no CPT, ATP luminescence, 48 h | Potency, µM (series often up to 46.2 µM), hits mostly inhibitors | actives 15% (n = 420,000) | AID 686978, 2013; also: nearly all actives have a fitted effect of over 55% in size
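Stably hTDP1-transfected Tdp1-null chicken DT40 cells were treated with library compounds minus camptothecin and grown for at least 48 hr at 37 °C, after which cellular ATP was quantified by luminescence.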
DT40 TDP1 CPT: qHTS for Inhibitors of human tyrosyl-DNA phosphodiesterase 1 (TDP1): qHTS in cells in presence of CPT; chicken DT40 Tdp1-/-;hTDP1 cells + 20 nM CPT, ATP luminescence, 48 h; Potency, µM (highest dose often 46.2 µM), actives largely listed as inhibitors; actives 12% (n = 420,000); AID 686979, 2013; also: nearly all actives have a fitted effect of over 55% in size
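Cell growth measured by CellTiter-Glo luminescence after a minimum 48 h, 37 C compound exposure with 20 nM CPT in Tdp1-knockout DT40 cells stably expressing hTDP1, seeded 400/well; qHTS titration format.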
HT1080-NT tox: qHTS for induction of synthetic lethality in tumor cells producing 2HG: qHTS for the HT-1080-NT fibrosarcoma cell line; HT-1080-NT fibrosarcoma viability, CellTiter-Glo ATP luminescence, 48 h; Potency, µM (doses to about 46.1 µM), most hits filed as cytotoxic; actives 1.6% (n = 360,000); AID 686970, 2013;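 also: NT is the 2HG producing partner of a matched IDH1 knockdown line; nearly all actives have a fitted effect of over 55% in size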
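Compounds were tested in concentration-response format on HT-1080-NT cells for 48 hours at 37 degrees C. Cell viability came from CellTiter-Glo luminescence; curves were classified by r2, response magnitude and activity.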
Hits are given with their value; i = inactive; ? = inconclusive; nt = no result given; [ ] = remark or other dose. Calls follow the shape of the dose curve; as a rule, active = well fitted curve in the direction sought with a large enough effect; inconclusive = small, poorly fitted or top-dose-only effect, or another doubt; inactive = no such curve, though single readings can be large; an effect the other way counts as inactive or inconclusive.

SMILES	KB-3-1 cytotox	HT1080 IDH1KD tx	KB-V1 cytotox	TDP1 cell noCPT	DT40 TDP1 CPT	HT1080-NT tox
CC(O)(c1ccccc1)c1nc(-c2ccc(S(C)(=O)=O)cc2)cs1 (stereo unspecified)	i	i	i	?	i	i
COc1ccc(CNC(=O)CCC2N=C3c4ccccc4N=C(SCc4ccc(F)cc4)N3C2=O)cc1 (stereo unspecified)	i	nt	i	23µM	?	nt
Cc1cc(C(=O)CSc2nc3ccccc3o2)c(C)n1CC1CCCO1 (stereo unspecified)	i	i	?	18.4µM	9.2µM	i
CCc1ccc(C2c3c(-c4ccccc4O)n[nH]c3C(=O)N2Cc2cccnc2)cc1 (stereo unspecified)	i	nt	?	?	16µM	nt
C=Cc1ccc(Cn2c(C)c(C(=O)NCc3ccc(C#N)cc3)sc2=O)cc1	?	i	18µM	16µM	16µM	i
COc1ccc(-c2cc3nc(C)c(CCC(=O)NCCc4ccc(Cl)cc4)c(C)n3n2)c(OC)c1	i	nt	i	29µM	13µM	nt
Cc1ccc2nc(C3CCCCC3)c(CC(C)(C)C)n2c1	i	?	i	16.4µM	?	16.4µM
COc1ccc(N2C(=O)CC(Sc3ncccc3C(=O)O)C2=O)cc1 (stereo unspecified)	i	i	i	i	i	i
Fc1ccc(Nc2nc(N3CCOCC3)c3ccccc3n2)cc1	?	i	16.4µM	23.1µM	?	i
CC1CCCC(NC(=O)c2cccc(S(=O)(=O)N3CCN(c4ccccc4)CC3)c2)C1C (stereo unspecified)	i	i	i	13µM	18µM	i
COc1ccccc1NC(=O)CN1CCN(c2ccc(F)cc2)CC1	i	i	i	?	?	i
Cc1ccc(CNC(=O)c2cc(=O)c3cc(C)c(C)cc3o2)cc1	i	nt	i	i	i	nt
CCOC(=O)c1c(C)[nH]c(C(=O)OCC(=O)Nc2cc(C)ccc2OC)c1C	i	i	?	4.11µM	2.59µM	i
CC1(C(=O)NCc2cccs2)Cc2c(-c3ccc(C(N)=O)cc3)ccnc2O1 (stereo unspecified)	14.6µM	14.6µM	i	3.26µM	2.59µM	?
C[C@@H](C(=O)NCCc1ccccc1)N1C(=O)N2CCc3c([nH]c4ccccc34)[C@@]2(C)C1=O	i	i	i	?	18.4µM	i
Cn1nc(C(=O)N2CCN(c3cccc(Cl)c3)CC2)c2c1-c1ccccc1S(=O)(=O)C2	i	i	?	?	18.4µM	i
CCc1nc(SCC(=O)Nc2ccccc2OC)c2c(C)c(C)sc2n1	i	i	9.2µM	21µM	?	i
CCOC(=O)C(=CNc1ccc(N2CCOCC2)cc1)C(=O)OCC	i	i	i	16µM	?	i
COc1cc(Cl)c(S(=O)(=O)N2CCN(c3c(C)cccc3C)CC2)cc1Cl	i	nt	?	nt	nt	nt
COc1ccc(-c2nc3ccc(NS(=O)(=O)c4ccc(Cl)cc4)cc3o2)cc1	i	nt	i	?	?	nt
COc1ccc(NC(=O)c2ccc3c(c2)nnn3C2CCCC2)cc1Cl	i	nt	i	i	i	nt
COc1ccc(CCNC(=O)CCc2c(C)nc3cc(-c4ccccc4OC)nn3c2C)c(OC)c1	i	nt	i	16µM	?	nt
O=C1/C(=C\c2cccs2)SC(=S)N1C1CCS(=O)(=O)C1 (stereo unspecified)	i	i	i	?	?	i
Cc1[nH]n(-c2ccccc2)c(=O)c1N=Nc1ccccc1C(=O)O	i	i	i	?	?	i
CCN(CC)C(=S)Nc1ccc(Cl)c(Cl)c1	?	i	23.1µM	?	i	i
